Results from PubChem BioAssay (Tox21).
Unmarked numbers belong to inactive results. Inconclusive results are not listed. Entries that show only a call come without a potency. Active and inactive are the calls of the source. Unless noted, calls follow the shape of the dose curve; as a rule, active = well fitted curve in the direction sought with a large enough effect in the repeat runs; inconclusive = weak or mixed curves; inactive = no such curve, though single readings can be large; an effect the other way counts as inactive or inconclusive.

Tests used:
[1] = qHTS assay to identify small molecule agonists of the estrogen receptor alpha (ER-alpha) signaling pathway in the presence of an antagonist - cell viability counter screen (AID 1259386);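 also: cells exposed to compounds for 22 h at 37 °C before the viability read; nearly all actives have a fitted effect of over 30% in size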; also: potency is read from the fitted curve at half-maximal effect
Outline: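 VM7Luc4E2 cells (endogenous full-length ER-alpha, 4×ERE-luciferase) were held 5 days in phenol red-free medium with 10% charcoal-stripped FBS, plated, then given 10.0nM ICI-182,780 and compounds at 15 concentrations for 22hr at 37C; viability read by CellTiter-Fluor fluorescence.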

[2] = biological target: Progesterone receptor (Homo sapiens) (UniProt P06401); test: qHTS assay to identify small molecule agonists of the progesterone receptor (PR) signaling pathway (AID 1346784; calls by dose curve; also: nearly all actives have a fitted effect of over 30% in size)
Chain of Progesterone receptor (Homo sapiens) (P06401 whole entry, looked up): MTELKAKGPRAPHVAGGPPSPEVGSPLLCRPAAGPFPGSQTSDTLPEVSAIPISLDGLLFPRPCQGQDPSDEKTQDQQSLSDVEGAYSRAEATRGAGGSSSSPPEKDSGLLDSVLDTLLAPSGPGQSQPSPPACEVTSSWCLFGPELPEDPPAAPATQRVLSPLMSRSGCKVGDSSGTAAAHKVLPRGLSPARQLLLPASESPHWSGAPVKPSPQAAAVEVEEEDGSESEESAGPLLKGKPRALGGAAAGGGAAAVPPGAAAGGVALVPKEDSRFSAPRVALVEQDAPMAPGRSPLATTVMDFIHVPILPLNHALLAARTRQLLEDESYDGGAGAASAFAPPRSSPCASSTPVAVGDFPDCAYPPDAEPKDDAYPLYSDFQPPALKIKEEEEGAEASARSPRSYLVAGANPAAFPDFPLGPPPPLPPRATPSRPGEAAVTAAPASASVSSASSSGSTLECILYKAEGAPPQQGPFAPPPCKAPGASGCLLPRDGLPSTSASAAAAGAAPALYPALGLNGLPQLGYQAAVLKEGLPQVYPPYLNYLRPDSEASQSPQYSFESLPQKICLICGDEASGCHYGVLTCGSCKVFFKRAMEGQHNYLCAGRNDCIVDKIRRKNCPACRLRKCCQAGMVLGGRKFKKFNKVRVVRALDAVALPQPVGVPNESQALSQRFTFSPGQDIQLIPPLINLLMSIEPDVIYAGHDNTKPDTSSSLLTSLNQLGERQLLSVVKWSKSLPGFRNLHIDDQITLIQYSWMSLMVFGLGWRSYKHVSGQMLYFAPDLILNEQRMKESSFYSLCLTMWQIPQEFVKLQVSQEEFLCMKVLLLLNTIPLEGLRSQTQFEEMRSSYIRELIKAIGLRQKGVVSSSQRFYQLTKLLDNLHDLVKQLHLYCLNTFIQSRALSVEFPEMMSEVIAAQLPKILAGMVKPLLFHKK
Outline: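 PR-UAS-bla HEK 293T cells carrying a UAS-driven beta-lactamase reporter were seeded in medium with 2% charcoal-stripped FBS, preincubated 6 hr at 37C, then exposed to compounds in DMSO for 16 hr; agonism was read by LiveBLAzer B/G FRET fluorescence.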

[3] = biological target: Progesterone receptor (Homo sapiens) (UniProt P06401); test: qHTS assay to identify small molecule antagonists of the progesterone receptor (PR) signaling pathway (AID 1346795; active = well fitted inhibition curve with a large enough effect in the signal ratio in the repeat runs, not every such curve was filed as active; the % refers to the signal ratio; also: potency is read from the fitted curve at half-maximal effect)
Outline: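 PR-UAS-bla HEK293T cells carrying a UAS-driven beta-lactamase reporter were plated in medium with 2% charcoal-stripped FBS and rested 6 hr at 37C. Compounds were added with 1 nM R5020 (final) for 16 hr, then FRET substrate loaded 2 hr at room temperature.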

[4] = qHTS assay to identify small molecule antagonists of the progesterone receptor (PR) signaling pathway - cell viability counter screen (AID 1346798); also: series mostly up to about 92 µM; nearly all actives have a fitted effect of over 50% in size
Outline: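 PR-UAS-bla HEK293T cells in medium with 2% charcoal-stripped FBS were treated with compounds plus R5020 for 16 hr at 37C. Cell viability was then read by CellTiter-Glo luminescence after 30 min at room temperature in the same wells.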

[5] = qHTS assay to identify small molecule agonists of the progesterone receptor (PR) signaling pathway - cell viability counter screen (AID 1346799; calls by dose curve; also: nearly all actives have a fitted effect of over 45% in size)
Outline: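 PR-UAS-bla HEK293T cells, 3,000 per well in medium with 2% charcoal-stripped FBS, were preincubated 6 hr at 37C, then exposed to compounds for 16 hr; viability was read as CellTiter-Glo luminescence after 30 min at room temperature.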

[6] = qHTS assay to identify small molecule antagonists of the TGF-beta/Smad signaling pathway - cell viability counter screen (AID 1346824); also: nearly all actives have a fitted effect of over 50% in size
Outline: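 SBE-bla HEK 293T cells were plated overnight at 37 C, then given compounds in DMSO plus TGF-beta1 (added as 0.25 ng/mL solution) for 5 hr. After the bla read, CellTiter-Glo was added to the same wells and luminescence read after 30 min at room temperature.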

[7] = qHTS assay to identify small molecule agonists of the TGF-beta/Smad signaling pathway - cell viability counter screen (AID 1346829); also: top concentration of the series differs between compounds; nearly all actives have a fitted effect of over 45% in size
Outline: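 SBE-bla HEK 293T cells plated overnight, compound exposure 5 hr at 37 C. Viability read in the same wells by CellTiter-Glo luminescence after 30 min at room temperature, following the beta-lactamase read.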

[8] = qHTS assay to identify small molecule agonists of the TGF-beta/Smad signaling pathway (AID 1346859; active = well fitted activation curve with a large enough effect in the signal ratio in the repeat runs, not every such curve was filed as active; the % refers to the signal ratio; also: series mostly up to about 77 µM)
Outline: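 HEK 293T cells stably carrying a beta-lactamase reporter driven by the Smad binding element were seeded overnight, exposed to DMSO-dissolved compounds for 5 hr at 37 C, 5% CO2, then loaded with FRET substrate for 2 hr at room temperature.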

[9] = biological target: Thyrotropin-releasing hormone receptor (Homo sapiens) (UniProt P34981); test: qHTS assay to identify small molecule antagonists of the thyrotropin-releasing hormone receptor (TRHR) signaling pathway (AID 1346877; active = well fitted inhibition curve with a large enough effect in the repeat runs, not every such curve was filed as active; also: series mostly up to about 51 µM)
Chain of Thyrotropin-releasing hormone receptor (Homo sapiens) (P34981 whole entry, looked up): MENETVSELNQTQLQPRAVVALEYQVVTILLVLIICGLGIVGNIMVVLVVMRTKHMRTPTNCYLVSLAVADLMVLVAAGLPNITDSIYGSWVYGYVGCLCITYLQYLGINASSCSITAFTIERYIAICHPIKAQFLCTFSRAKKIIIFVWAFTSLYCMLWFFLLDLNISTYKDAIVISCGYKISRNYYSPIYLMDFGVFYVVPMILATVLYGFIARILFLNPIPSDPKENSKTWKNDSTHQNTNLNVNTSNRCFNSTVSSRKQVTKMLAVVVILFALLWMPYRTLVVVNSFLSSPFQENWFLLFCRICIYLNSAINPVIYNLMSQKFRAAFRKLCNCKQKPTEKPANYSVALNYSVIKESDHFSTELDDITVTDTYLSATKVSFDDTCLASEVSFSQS
Outline: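 TRHR-expressing HEK293 cells were seeded, cultured 18 h at 37 °C, then loaded with calcium dye for 2 h. Compounds were pre-incubated 5 min at room temperature before 1 nM TRH (final) was added, and kinetic fluorescence was recorded for 3 min.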

[10] = biological target: Thyrotropin-releasing hormone receptor (Homo sapiens) (UniProt P34981); test: qHTS assay to identify small molecule agonists of the thyrotropin-releasing hormone receptor (TRHR) signaling pathway (AID 1346891; calls by dose curve; also: series mostly up to about 58 µM)
Outline: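 TRHR-expressing HEK293 cells were plated 18 h at 37 °C/5% CO2, loaded with calcium dye 2 h at 37 °C, then given compound in DMSO; fluorescence was read kinetically for 3 min at 1 s intervals.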

OCCBr
Potency [1]: inactive | Potency [2]: inactive | Potency [3]: inactive | Potency [4]: inactive | Potency [5]: inactive | Potency [6]: inactive | outcome [7]: inactive | outcome [8]: inactive | outcome [9]: inactive | outcome [10]: inactive

Nc1cnn(-c2ccccc2)c(=O)c1Cl
Potency [1]: inactive | Potency [2]: inactive | Potency [3]: inactive | Potency [4]: inactive | Potency [5]: inactive | Potency [6]: inactive | outcome [7]: inactive | outcome [8]: inactive | outcome [9]: inactive | outcome [10]: inactive

CNC(=O)Oc1cccc(C(C)C)c1
Potency [1]: inactive | Potency [2]: inactive | Potency [3]: inactive | Potency [4]: inactive | Potency [5]: inactive | Potency [6]: inactive | outcome [7]: inactive | outcome [8]: inactive | outcome [9]: inactive | outcome [10]: inactive

CC(=O)CC(c1ccc(Cl)cc1)c1c(O)c2ccccc2oc1=O (stereo not given)
Potency [1]: inactive | Potency [2]: inactive | Potency [3]: inactive | Potency [4]: inactive | Potency [5]: inactive | Potency [6]: inactive | outcome [7]: inactive | outcome [8]: inactive | outcome [9]: inactive | outcome [10]: inactive

CN1CCC(O)(c2ccc(F)cc2)C(C(=O)c2ccc(F)cc2)C1 (stereo not given)
Potency [1]: inactive | Potency [2]: inactive | Potency [3]: inactive | Potency [4]: inactive | Potency [5]: inactive | Potency [6]: inactive | outcome [7]: inactive | outcome [8]: inactive | outcome [9]: inactive | outcome [10]: inactive

c1cc2c(c(N3CCNCC3)c1)OCCO2
Potency [1]: inactive | Potency [2]: inactive | Potency [3]: inactive | Potency [4]: inactive | Potency [5]: inactive | Potency [6]: inactive | outcome [7]: inactive | outcome [8]: inactive | outcome [9]: inactive | outcome [10]: inactive

O=CNC(N1CCN(C(NC=O)C(Cl)(Cl)Cl)CC1)C(Cl)(Cl)Cl (stereo not given)
Potency [1]: inactive | Potency [2]: inactive | Potency [3]: inactive | Potency [4]: inactive | Potency [5]: inactive | Potency [6]: inactive | outcome [7]: inactive | outcome [8]: inactive | outcome [9]: inactive | outcome [10]: inactive

CCOC(=O)N(C)C(=O)CSP(=S)(OCC)OCC
Potency [1]: inactive | Potency [2]: inactive | Potency [3]: inactive | Potency [4]: inactive | Potency [5]: inactive | Potency [6]: inactive | outcome [7]: inactive | outcome [8]: inactive

CCCSC(=O)Cl
Potency [1]: inactive | Potency [2]: inactive | Potency [3]: inactive | Potency [4]: inactive | Potency [5]: inactive | Potency [6]: inactive | outcome [7]: inactive

CCC#N
Potency [1]: inactive | Potency [2]: inactive | Potency [3]: inactive | Potency [4]: inactive | Potency [5]: inactive | Potency [6]: inactive | outcome [7]: inactive | outcome [8]: inactive | outcome [9]: inactive | outcome [10]: inactive

ClC(Br)Br
Potency [1]: inactive | Potency [2]: inactive | Potency [3]: inactive | Potency [4]: inactive | Potency [5]: inactive | Potency [6]: inactive | outcome [7]: inactive | outcome [8]: inactive | outcome [9]: inactive | outcome [10]: inactive

Nc1c(Br)cc([N+](=O)[O-])cc1[N+](=O)[O-]
Potency [1]: 31 µM (active) | Potency [2]: inactive | Potency [3]: 27.6 µM (active) | Potency [4]: inactive | Potency [5]: inactive | Potency [6]: inactive | outcome [7]: inactive | outcome [8]: inactive | outcome [9]: inactive | outcome [10]: inactive

O=C(O)c1cccc(Cl)c1
Potency [1]: inactive | Potency [2]: inactive | Potency [3]: inactive | Potency [4]: inactive | Potency [5]: inactive | Potency [6]: inactive | outcome [7]: inactive | outcome [8]: inactive | outcome [9]: inactive | outcome [10]: inactive
